Results as given in ChEMBL document CHEMBL3988442, “University of Dundee, Small-Polar-MMV Screening Library” (2021).
Out of some 48,000 compounds screened, about 13,000 (27%) showed an effect of 50% or more. The list shows a part of the results.

What follows are compounds tested on Wolbachia pipientis (assay: Anti-Wolbachia Cell-Based Screen). Conditions: 5 µM.
Type: functional
Set-up: scale not given: in the data most compounds retested in dose-response had high values

Row | Structure (SMILES) | Percent Effect [%]
1 | c1cnn(CCNCCCOc2ccc3c(c2)OCO3)c1 | -9.966
2 | Cc1nc(-c2ccsc2)ccc1C(=O)NCCC(=O)N1CCCC1 | 0.2112
3 | Cc1ccc(CN[C@@H]2CO[C@H](CNS(=O)(=O)c3ccccc3)[C@H]2O)cc1 | -4.281
4 | Nc1cc2c(nn1)CCN(C(=O)c1ccc(-c3ccco3)[nH]c1=O)C2 | 1.419
5 | CNC(=O)CCc1cccc(OC2CCCC2)c1 | 6.693
6 | CCc1c(C(=O)N2CC(C)OC(C)(C)C2)cnn1-c1ccccn1 (stereo not given) | -9.37
7 | CC(C)OCc1ncn2c1CN(Cc1cnn(C)c1)CCC2.O=C(O)C(F)(F)F | -6.941
8 | CC(C)(C)c1csc(CNC(=O)C2NCCc3[nH]cnc32)n1 (stereo not given) | -12.08
9 | CC(C)c1nccn1C1CCCN(C(=O)c2ccc3nncn3c2)C1 (stereo not given) | 89.79
10 | CC(c1ccccc1)N(C)C(=O)CN1CCCc2cc(F)cc(F)c21 (stereo not given) | -34.4
11 | Cl.Cl.O[C@@H]1C[C@@](CNCC2CC2)(COc2cccnc2)C[C@@H]1O | -8.613
12 | Cc1ccc(CNCCN2CCOCC2)o1 | 131.7
13 | CC(=O)N1CC(=O)N(c2ccccc2)CC12CCN(Cc1cccs1)C2.O=C(O)C(F)(F)F (stereo not given) | 4.365
14 | Cc1nc(C)n(CC2CCCCN2CC(=O)NC2CCOCC2)n1 (stereo not given) | -3.575
15 | CCn1c(C)nnc1CN(C)C1CCN(CCCSC)C1 (stereo not given) | 119.6
16 | Cc1ccc(C)c(S(=O)(=O)CCNC2CCc3ncnn3C2)c1 (stereo not given) | 114
17 | Cc1nc(O)c2nnn(C[C@H]3CCCN3C(=O)c3cccs3)c2n1 | 86.95
18 | Cc1noc(C)c1C(=O)N(C)C(C)c1ccc(S(C)(=O)=O)cc1 (stereo not given) | -13.22
19 | O=c1nc(SCc2ccc(Cl)cc2)c2c(n1CCO)CCC2 | 7.751
20 | O=C(c1coc(COc2ccccc2F)n1)N1CCC[C@H]1CO | 111.3
21 | O=C(c1cc(-c2ccco2)nc2c(Cl)cccc12)N1C[C@H]2CNC[C@H]2C1 | 10.23
22 | CCOc1ccccc1CCNC(=O)NCC(O)c1ccsc1 (stereo not given) | -9.165
23 | CCOCC1CCN(C(=O)Nc2ccc(-c3csnn3)cc2)C1 (stereo not given) | -10.06
24 | Fc1ccc(CN2CCOC(Cn3cncn3)C2)c2ncccc12 (stereo not given) | -8.547
25 | CC(C)n1nc(CN2CCCC2=O)c2c1CN(C(=O)c1ccco1)C2 | 113.5
